{"source": "PubChem BioAssay (NCATS)", "key": {"[1]": {"target": "Mitogen-activated protein kinase 10 (Mus musculus) (UniProt Q61831)", "experiment": "JNK3 AlphaScreen Assay (AID 530; active means well fitted curve in either direction with a large enough effect, not every such curve was filed as active;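 further: kinase came from lysate of stimulated human HepG2 cells; signal reports phosphorylation of biotinylated GST-cJun 1-79 at Ser73 with 10 µM ATP; series mostly up to about 57 µM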)", "outline": "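Compound titrations were preincubated 15 minutes at room temperature with substrate, antibody and pre-activated JNK3-containing HepG2 lysate. Reactions were started with 10 uM ATP and stopped with EDTA-containing bead buffer for AlphaScreen detection.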"}, "[2]": {"target": "Cytochrome P450 3A4 (Homo sapiens) (UniProt P08684)", "sequence (P08684 whole entry, looked up)": "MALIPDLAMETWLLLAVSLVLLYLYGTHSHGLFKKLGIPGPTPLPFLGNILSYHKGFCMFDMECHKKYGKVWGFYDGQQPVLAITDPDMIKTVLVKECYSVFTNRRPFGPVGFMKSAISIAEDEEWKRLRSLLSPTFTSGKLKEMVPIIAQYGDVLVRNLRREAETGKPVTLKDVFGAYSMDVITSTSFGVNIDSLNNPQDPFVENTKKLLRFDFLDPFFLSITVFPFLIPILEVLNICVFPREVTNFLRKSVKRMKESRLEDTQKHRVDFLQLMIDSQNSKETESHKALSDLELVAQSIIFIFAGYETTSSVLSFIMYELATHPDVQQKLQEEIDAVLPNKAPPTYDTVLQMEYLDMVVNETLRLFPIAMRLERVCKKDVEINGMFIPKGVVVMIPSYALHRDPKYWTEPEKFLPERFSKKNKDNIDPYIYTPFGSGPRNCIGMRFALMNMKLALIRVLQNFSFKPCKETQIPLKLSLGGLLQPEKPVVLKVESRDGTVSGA", "experiment": "qHTS Assay for Inhibitors and Substrates of Cytochrome P450 3A4 (AID 884); further: nearly all actives have a fitted effect of over 50% in size; further: potency means the concentration at half of the fitted maximal effect", "outline": "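20 nM human CYP3A4 with 25 uM Luciferin-PPXE (at KM) in 200 mM KPO4, preincubated 10 min with compound; NADPH regeneration started a 60 min RT reaction. Luciferin detected by luminescence, normalized to 57 uM ketoconazole as full inhibition.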"}, "[3]": {"target": "Calcium and integrin-binding protein 1 (Homo sapiens) (UniProt Q99828)", "sequence (Q99828 whole entry, looked up)": "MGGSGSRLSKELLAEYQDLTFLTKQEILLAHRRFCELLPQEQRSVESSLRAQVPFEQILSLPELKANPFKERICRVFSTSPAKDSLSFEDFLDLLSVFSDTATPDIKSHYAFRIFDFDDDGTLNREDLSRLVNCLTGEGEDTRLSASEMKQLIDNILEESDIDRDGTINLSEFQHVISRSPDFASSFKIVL", "experiment": "Primary qHTS for Identification of Calcium Integrin Binding Protein 1 (CIB1) Competitor (AID 1508620);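 further: GST tagged CIB1 binding a fluorescein labelled alphaIIb integrin peptide tracer; top concentration of the series differs between compounds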", "outline": "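CIB1-GST (1 uM final) and compound incubated 15 min at room temperature before adding FITC-alphaIIb peptide tracer (100 nM final). Competition for binding read by fluorescence polarization (ex 480, em 540) after another 15 min at room temperature.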"}, "[4]": {"experiment": "qHTS for Inhibitors of Ubiquitin-specific Protease USP2a Using CHOP2 as the Reporter: K633 Counterscreen (AID 652168); further: series mostly up to about 57 µM", "outline": "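Cell-free interference counterscreen without USP2a: compounds pinned into enzyme-free buffer (20 mM Tris pH 8, 2 mM beta-mercaptoethanol, 0.05% Chaps), then DiUb K48-4IQF substrate added (100 nM stock); fluorescence read kinetically, Ex 525/Em 598.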"}, "[5]": {"experiment": "qHTS for Inhibitors of Ubiquitin-specific Protease USP2a Using CHOP2 as the Reporter: Cytotox Assay (AID 652170); further: series mostly up to about 46 µM; nearly all actives have a fitted effect of over 70% in size", "outline": "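HCT116 human colon cancer cells, 600 per well in DMEM with 10% FBS, exposed to compounds for 72 hr at 37 deg C. ATP measured by CellTiter-Glo luminescence, normalized to DMSO cells and no-cell background.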"}, "[6]": {"target": "Cytochrome P450 3A4 (Homo sapiens) (UniProt P08684)", "experiment": "qHTS Assay for Activators of Cytochrome P450 3A4 (AID 885); further: nearly all actives have a fitted effect of over 65% in size", "outline": "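20nM CYP3A4 + 25uM Luciferin-PPXE (=KM), 200mM KPO4; cpd 10 min RT; NADPH regen, 60 min RT; stop w/ detection buffer, 20 min; luminescence. Normalized to 57 uM ketoconazole.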"}, "[7]": {"experiment": "qHTS for Inhibitors of the vitamin D receptor (VDR): Hit Validation using a Texas Red Assay (AID 602201)", "outline": "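After a 2-hour room-temperature incubation, polarization of Texas-Red emission was read (Ex 595 nm/Em 615 nm). Final mix contained 7 nM Texas Red, 1.5 uM VDR-LBD and LG19078.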"}}, "note": "Inconclusive results are not listed. Entries that show only a call come without a potency. The source made the active and inactive calls. Unless noted, the call rests on the fitted dose curve; in most records, active means well fitted curve in the direction sought with a large enough effect; inconclusive means small, poorly fitted or top-dose-only effect, or another doubt; inactive means no such curve, though single readings can be large; an effect the other way counts as inactive or inconclusive.", "data": [{"smiles": "CCCCNc1nc(C)nc2c1nc(-c1ccccc1)n2C(C)CCCN(CC)CC", "note": "(centres undefined)", "values": [{"measurement": "outcome", "setting": "[1]", "result": "inactive"}, {"measurement": "Potency", "setting": "[2]", "result": "10 µM (active)"}, {"measurement": "Potency", "setting": "[3]", "result": "inactive"}]}, {"smiles": "COCCN(CCOC)c1nc(C)nc2c1nc(-c1ccccc1)n2CCN(C)C", "values": [{"measurement": "outcome", "setting": "[1]", "result": "inactive"}, {"measurement": "Potency", "setting": "[3]", "result": "inactive"}]}, {"smiles": "CCCn1c(C)nc2c(NCCN(C(C)C)C(C)C)nc(C)nc21", "values": [{"measurement": "outcome", "setting": "[1]", "result": "inactive"}, {"measurement": "Potency", "setting": "[2]", "result": "inactive"}, {"measurement": "Potency", "setting": "[3]", "result": "inactive"}]}, {"smiles": "CCCn1c(C)nc2c(NCCOC)nc(C)nc21", "values": [{"measurement": "outcome", "setting": "[1]", "result": "inactive"}, {"measurement": "Potency", "setting": "[2]", "result": "inactive"}, {"measurement": "Potency", "setting": "[3]", "result": "inactive"}]}, {"smiles": "CCN(CC)CCCn1c(-c2ccccc2)nc2c(NCCOC)nc(C)nc21", "values": [{"measurement": "outcome", "setting": "[1]", "result": "inactive"}, {"measurement": "Potency", "setting": "[2]", "result": "inactive"}, {"measurement": "Potency", "setting": "[3]", "result": "inactive"}]}, {"smiles": "CCCn1c(-c2ccc(F)cc2)nc2c(NC3CCN(Cc4ccccc4)CC3)nc(C)nc21", "values": [{"measurement": "outcome", "setting": "[1]", "result": "inactive"}, {"measurement": "Potency", "setting": "[2]", "result": "inactive"}, {"measurement": "Potency", "setting": "[3]", "result": "inactive"}]}, {"smiles": "COCCNc1nc(C)nc2c1nc(-c1ccccc1)n2CCN(C)C", "values": [{"measurement": "outcome", "setting": "[1]", "result": "inactive"}, {"measurement": "Potency", "setting": "[2]", "result": "inactive"}, {"measurement": "Potency", "setting": "[3]", "result": "inactive"}]}, {"smiles": "CCCn1c(-c2ccc(F)cc2)nc2c(NCCN(C)C)nc(C)nc21", "values": [{"measurement": "outcome", "setting": "[1]", "result": "inactive"}, {"measurement": "Potency", "setting": "[2]", "result": "inactive"}, {"measurement": "Potency", "setting": "[3]", "result": "inactive"}]}, {"smiles": "CCN(CC)CCCC(C)n1c(-c2ccccc2)nc2c(NCCO)nc(C)nc21", "note": "(centres undefined)", "values": [{"measurement": "outcome", "setting": "[1]", "result": "inactive"}, {"measurement": "Potency", "setting": "[2]", "result": "inactive"}, {"measurement": "Potency", "setting": "[3]", "result": "inactive"}]}, {"smiles": "Cc1ccc(S(=O)(=O)Nc2ccccc2C(=O)Nc2nccs2)cc1", "values": [{"measurement": "outcome", "setting": "[4]", "result": "inactive"}, {"measurement": "Potency", "setting": "[3]", "result": "inactive"}]}, {"smiles": "COc1ccc(C(=O)Nc2nc(-c3ccccc3)cs2)c(OC)c1", "values": [{"measurement": "outcome", "setting": "[4]", "result": "inactive"}, {"measurement": "Potency", "setting": "[3]", "result": "inactive"}]}, {"smiles": "O=C(Nc1nc(-c2ccccc2)cs1)c1cccc(NS(=O)(=O)c2nccs2)c1", "values": [{"measurement": "outcome", "setting": "[4]", "result": "inactive"}, {"measurement": "Potency", "setting": "[5]", "result": "inactive"}, {"measurement": "Potency", "setting": "[3]", "result": "inactive"}]}, {"smiles": "COCCN(CCOC)c1nc(C)nc2c1nc(-c1ccccc1)n2CCN1CCCC1", "values": [{"measurement": "outcome", "setting": "[1]", "result": "inactive"}, {"measurement": "Potency", "setting": "[6]", "result": "inactive"}, {"measurement": "Potency", "setting": "[3]", "result": "inactive"}]}, {"smiles": "COCCNc1nc(C)nc2c1nc(-c1ccccc1)n2CCN1CCCC1", "values": [{"measurement": "outcome", "setting": "[1]", "result": "inactive"}, {"measurement": "Potency", "setting": "[6]", "result": "inactive"}, {"measurement": "Potency", "setting": "[3]", "result": "inactive"}]}, {"smiles": "O=C(CSc1nc2ccc(S(=O)(=O)N3CCOCC3)cc2[nH]1)N1CCOCC1", "values": [{"measurement": "Potency", "setting": "[7]", "result": "inactive"}, {"measurement": "Potency", "setting": "[3]", "result": "inactive"}]}, {"smiles": "CCCn1c(C)nc2c(N(CCOC)CCOC)nc(C)nc21", "values": [{"measurement": "outcome", "setting": "[1]", "result": "inactive"}, {"measurement": "Potency", "setting": "[6]", "result": "inactive"}, {"measurement": "Potency", "setting": "[3]", "result": "inactive"}]}]}
